Among all 69,000 compounds or so, about 8,600 (12%) showed an effect of 50% or more. Shown is part of a subset that was picked to be rich in strong results.

The test system of this test is Plasmodium berghei. The experiment in a line: Screen against P. berghei liver stage (PbLuc), transformed with Luciferase, at 10uM. It counts as functional, HepG2. The following applies: tested at 10 uM.
For the molecule `COc1cccc(NC(=O)CCCc2nc(C(C)C)no2)c1`, the INHIBITION came out at 26.5%.

Regarding `Cc1ccc(C(=O)N2C[C@@H](OCc3cccnc3)[C@H]3OCCC[C@@H]32)o1`, the INHIBITION is 35.4%. In the case of `Cc1ncsc1CN1C[C@@H](O)[C@](O)(CNC(=O)c2ccccn2)C1` it was 18.9%; in that of `Cc1noc(C)c1-c1cccc(C2CCN(CC(=O)N(C)C)CC2)n1`, 8%; in that of `COc1ccc(-n2ccc(C(=O)NCCn3ccnc3)n2)cc1`, 5.9%. In the case of `Cc1cnn(CC2CCCCN2CCCS(C)(=O)=O)c1` (stereo unspecified) it was 5.03%; in that of `CC(=O)NCCNC(=O)CN1CCCC1Cn1nc(C)nc1C` (stereo unspecified), 1.56%. In the case of `O=C1[C@@H]2CN(c3ncc(Cl)cc3F)C[C@]2(C(=O)O)CN1CC1CC1` it was -5.19%. With `O=C1CCC2(CCCN(c3ncc(F)cn3)CC2)N1Cc1ccccc1` (stereo unspecified), the INHIBITION came out at -2.17%. Take `CCC(CC)C(=O)NCC1(NC(C)c2ccccc2)CCOCC1` (stereo unspecified): the INHIBITION worked out at 59.3%. The result for `Cc1ccccc1C(=O)N1CC[C@@H](N(C)C)[C@@H]1Cc1cnn(C)c1` reads 34.6%; that for `Cc1nc(CN(C)C2CCN(Cc3cccc4c3OCCO4)C2)no1` (stereo unspecified), 29.4%; that for `CC(=O)Nc1nc(C2CCN(C(=O)c3cccnc3)CC2)cs1`, 60.8%. The result for `CN(C)Cc1nn(C)c2c1CN(C(=O)c1ccc[nH]1)C2` reads -4.02%; that for `CC(C)CN1CCc2[nH]cnc2C12CCN(C(=O)c1cnn(C)c1)CC2`, 51.8%. The result for `CCC(NC(=O)c1nn(C)cc1C(=O)O)c1ccc(C)cc1C` (stereo unspecified) reads 32.3%; that for `CCc1cnc(COc2ccc(OC3CCCCNC3=O)cc2)o1` (stereo unspecified), 78.4%.

Take `CCc1ccsc1C(=O)NC(C#N)CC` (stereo unspecified): the INHIBITION is 30.9%. Regarding `N[C@H]1CN(C(=O)c2ccc(Cl)cc2F)C[C@@H]1C1CC1`, the INHIBITION is recorded as 25.7%. In the case of `Cc1ccccc1-c1noc(CN2CCC(N3CCNC3=O)CC2)n1` it was 88.2%; in that of `O=C(Cc1ccc(S(=O)(=O)C(F)F)cc1)N1CCC1`, 43.9%.

`NC(=O)NC(=O)CNC1(c2ccc(Cl)cc2)CCC1`: the INHIBITION is given as -24.2%. The result for `Cc1ncc(CC(=O)N2CCC3(CCC(=O)N(CCO)C3)CC2)c(=O)[nH]1` reads 46.1%. `Cc1cc(C)nc(C2CCN(C(=O)c3c(C)noc3C)C2)n1` (stereo unspecified): the INHIBITION was determined as -8.12%. The result for `CN(CCOCC1CC1)C(=O)Nc1ccc([S+](C)[O-])c(F)c1` (stereo unspecified) reads 41.3%; that for `O=C1NC2(Cc3ccccc31)CN(CC1CCOCC1)C2`, 35%. In the case of `OCc1cc2ccccc2nc1NCC1CCN(CC(F)(F)F)C1` (stereo unspecified), the INHIBITION was 63.8%. In the case of `CC(C)CC(=O)NS(=O)(=O)c1ccc(C#N)cc1C(F)(F)F`, the INHIBITION is 2.3%.

In the case of `CS(=O)(=O)N1CCO[C@@H]2CN(C(=O)c3ccnnc3)C[C@@H]2C1`, the INHIBITION was found to be 17.6%.

Take `Cn1ccnc1CN1CCCN(C(=O)COCC2CC2)CC1`: the INHIBITION was determined as 13.3%. With `CCCNC(=O)CNc1ccc2c(c1)N(C(=O)OC(C)(C)C)CCC2`, the INHIBITION was 87.2%. The result for `O=C(c1ccc(=O)[nH]n1)N1CCCC1C1CCCC1` (stereo unspecified) reads 18%; that for `COc1ccccc1C1CNC(=O)c2nc(-c3cnn(C)c3)[nH]c2C1` (stereo unspecified), -36.5%. In the case of `c1cnc(N2CC[C@@H]3CN(Cc4ccncc4)CCO[C@@H]3C2)nc1` it was -33%; in that of `CCOc1ccc(C(=O)CCC(=O)N(C)Cc2noc(C)n2)cc1C`, 11.9%.

`Cc1oncc1C(=O)NCc1cc(=O)n2c(n1)CN(CC1CC1)CCC2`: the INHIBITION turned out to be 36.4%.

For `Cc1nn(C)c(Cl)c1C1CCCN1CC(=O)NC1CCCC1` (stereo unspecified), the INHIBITION is listed as 53%. Take `CCc1ncc2c(n1)CN(C(=O)c1c(C)[nH]c3c1C(=O)CCC3)C2`: the INHIBITION turned out to be 61%.

With `FC(F)(F)C1CN(Cc2cccc(-c3ccccn3)c2)CCO1` (stereo unspecified), the INHIBITION is on record as 4.93%. The result for `CCOC[C@H]1CC[C@H]2[C@H](CCN2S(=O)(=O)Cc2ccccc2)O1` reads 12.1%; that for `Cc1cccc(NC(=O)C(C)Oc2ccc3c(c2)OCO3)n1` (stereo unspecified), 53.7%. As for `CCN(CC)c1ncc2c(O)nc(C3CCNCC3)cc2n1`, the INHIBITION is on record as 6.26%. In the case of `COCCNC(=O)c1c(-n2cnnn2)sc2c1CCCC2`, the INHIBITION is -6.42%. The result for `CCc1nc(C2NC3(CCCC3)C(=O)N2CC2CC2)cs1` (stereo unspecified) reads 61.6%. In the case of `CC(C)CN(Cc1nc2c(cnn2C)c(=O)[nH]1)CC(C)C`, the INHIBITION turned out to be -33.55%. In the case of `COc1cccc(-c2nccc(C3CCCN3C)n2)c1` (stereo unspecified) it was 21.1%. Turning to `O=C(NCCc1coc(-c2ccc(F)cc2)n1)NCC1CCOC1` (stereo unspecified), the INHIBITION came to 13.8%.

For `CCn1cnnc1CNC(=O)c1ccc(Cl)cc1I`, the INHIBITION is 44.1%. In the case of `C[C@@H]1CN(S(=O)(=O)N2CCOCC2)C[C@@]1(O)C1CC1` it was 38.75%; in that of `CC(C)NC(=O)N1CCC2(CC1)CC[C@@]1(C(=O)N(C)C)CN(C)C[C@@H]21`, 67.5%. As for `N#Cc1cccc(NC(=O)N(CC(F)F)C2CC2)c1`, the INHIBITION was 24.3%.

Take `Cc1cc(C(=O)N2CCCC(n3ccnc3)C2)c(C)n1C1CC1` (stereo unspecified): the INHIBITION is given as 27.4%.

On to `COCC1CN(Cc2ccc(OC)cc2)S(=O)(=O)c2cnccc2O1` (stereo unspecified), for which the INHIBITION is reported as 13.9%.

For the molecule `COCCOc1ccc(NC(=O)C2CC(=O)N(C(C)C)C2)cn1` (stereo unspecified), the INHIBITION is -21.8%. In the case of `CN(CCCO)c1nc(-c2ccc(C(N)=O)cc2)nc2c1CCNC2` it was -3.3%; in that of `Cc1ccc(C2CCCN2S(=O)(=O)N(C)Cc2cnccn2)o1` (stereo unspecified), 37.9%; in that of `CCc1nc(N2CCCN(c3ncccn3)CC2)c2cnn(C)c2n1`, 33.3%. In the case of `COc1ccc(CNC(=O)c2ccoc2CN2CCNC(=O)C2)cc1` it was 29.3%; in that of `OCC1(O)CCN(c2ccnc3c(C(F)(F)F)cccc23)CC1`, 17.5%. In the case of `CCNc1nc(-c2cccnc2)c(-c2ccnc(NCCO)n2)s1` it was -80.5%; in that of `CCn1ccnc1CNc1nccc(-c2c(C)nn(C)c2C)n1`, -47.8%; in that of `COc1cc2nc(NCc3scnc3C)nc(N)c2cc1OC`, 45%. Turning to `O=S(=O)(C1CC1)N1C[C@H](Oc2ccccn2)[C@H]2OCCC[C@H]21`, the INHIBITION is reported as 15.4%. In the case of `CCN(CC)Cc1ccc(C(=O)N2CCCC2Cn2cccn2)cc1` (stereo unspecified) it was 56.85%.

For `CSc1ccc(C(CNC(=O)C2CC2)N2CCc3sccc3C2)cc1` (stereo unspecified), the INHIBITION was 19.7%. In the case of `NC(CNS(=O)(=O)Cc1cccc2cccnc12)c1ccccc1` (stereo unspecified), the INHIBITION is 29%. In the case of `CN1CC[C@H]2OCC[C@@H](C(=O)NCc3ccco3)[C@@H]2C1` it was 18.3%. On to `CCOc1ccc(S(=O)(=O)N(CCOC)Cc2ccncc2)cc1F`, for which the INHIBITION is on record as 58.8%.

As for `CC(C)N(C(=O)Cn1cc(Cl)cn1)c1ccccc1`, the INHIBITION is 21.8%. With `CC(C)N1CCCCC1c1nc(N(C)C)ncc1I` (stereo unspecified), the INHIBITION is given as -9.51%.

As for `Cc1cc(C)nc(CN(C)c2nc(C3CCCC3)nc3c2cnn3C)c1`, the INHIBITION is reported as 0.87%.

For `CS(=O)(=O)N1C[C@@H]2COC[C@]2(COCC(=O)N2CCCC2)C1`, the INHIBITION was 28.5%.

On to `O=C1CC2(CCN(Cc3ncc[nH]3)CC2)CN1Cc1cc(F)cc(F)c1`, for which the INHIBITION was found to be -6.05%. With `Cc1ccc2c(c1)C(=O)NCC1(CCN(Cc3ccccc3)CC1)O2`, the INHIBITION was -6.92%. In the case of `COc1ccc(C[C@H]2CN(Cc3ccoc3)CC[C@@H]2OC)cc1` it was 58.3%. Take `CN(Cc1cccc(OCCO)c1)Cc1cccc2ncccc12`: the INHIBITION stood at 76.6%.

On to `CC(CCc1ccccc1F)C(=O)NS(=O)(=O)N(C)C(C)C` (stereo unspecified), for which the INHIBITION came to 80.9%.

For the molecule `COCCCC(=O)Nc1cccnc1N1CCCCC1`, the INHIBITION was 35.1%. Regarding `c1ccc2oc(CCCN3CCCC3c3noc(C4CC4)n3)nc2c1` (stereo unspecified), the INHIBITION was determined as 9.54%. As to `O=C(c1ccc(F)cc1F)N1C[C@@H]2CC[C@H]1CN(Cc1ccccc1)C2`, the INHIBITION stood at 41.5%. The result for `Cc1nnc(N2CCOC(Cn3cccn3)C2)c(C#N)c1C` (stereo unspecified) reads 17.8%. In the case of `COc1cc(-c2nccn2C(C)CCn2cccn2)cc2c1OCO2` (stereo unspecified) it was 51.3%. Regarding `CN(C)c1nccc(C2CCCN2S(=O)(=O)c2cn(C)cn2)n1` (stereo unspecified), the INHIBITION is 12.3%. The result for `Cc1cccc(CN2CC3(CCN(C4CCOC4)CC3)OCC2=O)n1` (stereo unspecified) reads 5.56%; that for `Cc1ccc(CN2CCOC3(COCCN(C(C)C)C3)C2)o1` (stereo unspecified), 43%; that for `Cc1nc(C2CCCN(C(=O)c3cc(C(C)(C)C)on3)C2)no1` (stereo unspecified), -21.8%.

For `NC(c1ccc(F)cc1)c1cccs1` (stereo unspecified), the INHIBITION came out at 55%. `CCc1nc(CN(C)Cc2nnc(-c3cccs3)o2)cs1`: the INHIBITION was found to be 7.81%. Consider `COCC1CCN(S(=O)(=O)c2ccc(C(=O)NCC(F)F)cc2)C1` (stereo unspecified), for which the INHIBITION is reported as 10.6%. With `CCc1nc(CC(=O)N2CCCC2Cn2cccn2)cs1` (stereo unspecified), the INHIBITION is listed as 2.61%. Consider `Cc1nn(C)cc1S(=O)(=O)NCC(c1ccccc1)N1CCCCCC1` (stereo unspecified), for which the INHIBITION amounted to 36.7%. In the case of `CCc1c(C)[nH]c2cc(C3CCN(Cc4ccncc4C)C3)nn2c1=O` (stereo unspecified) it was 38.8%; in that of `OC1(CN2CCOC(CNc3cccnn3)C2)CCCCC1` (stereo unspecified), 25.4%. For the molecule `O=C(Cc1cccs1)NCC1(O)CCSCC1`, the INHIBITION is listed as -24.5%.

On to `CC1CN(Cc2cccc(CNC3CCCC3)c2)CCO1` (stereo unspecified), for which the INHIBITION is 37.4%. As for `COCCNS(=O)(=O)c1cccc(CSC)c1`, the INHIBITION is given as 20.2%. Turning to `Cc1cccc(CN2CCS(=O)(=O)[C@@H]3CCN(S(C)(=O)=O)CC[C@@H]32)n1`, the INHIBITION is listed as 39.3%. The result for `O=C1CCCCCN1CCc1nc(-c2cccnn2)no1` reads 9.04%.

As to `CC(C)(C)c1ncc(CNCC2CN(C3CC3)CCO2)s1` (stereo unspecified), the INHIBITION is 37.7%. Regarding `Cc1noc([C@@H]2C[C@H]3OCC[C@H]3N(C(C)C)C2)n1`, the INHIBITION is -18.2%. As for `CC(C)N1CCCn2c(nc(CNC(=O)c3nccn3C)cc2=O)C1`, the INHIBITION came out at 71.6%. In the case of `COC(=O)CNC(=O)CCc1cc(Cl)cs1` it was 36.3%.

Take `CCOCC(=O)N1CCC2(CC1)CN(Cc1cccnc1)C(=O)CO2`: the INHIBITION came out at -47.9%.

On to `O=C(Cc1csc(-c2ccco2)n1)N1CCN(c2ccccc2O)CC1`, for which the INHIBITION was -44.3%.

Regarding `CN(C)c1cc(CNC(=O)c2cnccn2)ccn1`, the INHIBITION is -6.14%. For `CCC[C@H]1CN(S(C)(=O)=O)C[C@@H]1NC(=O)Cc1ccc(OC)cc1`, the INHIBITION worked out at -26.9%.

Source of the values: ChEMBL document CHEMBL4513216, “Probing the Open Global Health Chemical Diversity Library for Multistage-Active Starting Points for Next-Generation Antimalarials” (ACS Infect Dis, 2020).
